CCHF vOTU inh-1 – CCHFV vOTU protease inhibitors, primary screen, biochemical, Pep-AMC substrate, fluorescence; AID 651958, 2012; 0.55% of 370,000 active; inhibition, % at 11.5 µM; Crimean-Congo hemorrhagic fever virus L polyprotein viral ovarian tumor (vOTU) protease …; note: 0% = vehicle wells with enzyme and 100% = no enzyme wells
BoNT F protease – BoNT/F light chain protease inhibitors, primary screen, biochemical, flow cytometry, MLPCN library. Botulinum neurotoxin type F light chain protease (Clostridium botulinum). Multiplex microsphere protease cleavage assay. 0.22% of 360,000 active. inhibition, % at 10 µM; in the data active = inhibition above about 35%, passing the limit was not always enough; inconclusive = no clear call, values can overlap the other calls; note: plate controls were buffer without enzyme for full effect and enzyme alone for no effect
BoNT-A LC inh2 – BoNT/A light chain protease inhibitors, primary screen, biochemical, flow cytometry, MLPCN library; multiplex microsphere protease substrate cleavage; inhibition, % at 10 µM; 0.17% of 360,000 active; AID 588499, 2011; in the data active = inhibition above about 30%; inconclusive = no clear call, values can overlap the other calls; note: plate controls were buffer without enzyme for full effect and enzyme alone for no effect
Bead autofluor – compound fluorescence in toxin protease inhibitor counterscreen; compound autofluorescence counterscreen, microsphere flow cytometry; stronger effect = higher value; fluorescence intensity (test concentration not listed); 3.1% of 360,000 active; AID 624483; in the data active = fluorescence intensity above about 16000; inconclusive = no clear call, values can overlap the other calls
Anthrax LF inh2 – Bacillus anthracis LF protease inhibitors, primary screen, biochemical, multiplex microsphere, MLPCN library; Lethal factor (Bacillus anthracis), P15917; multiplex microsphere protease cleavage assay; inhibition, % at 10 µM; 0.12% of 360,000 active; AID 588501, 2011; in the data active = inhibition above about 30%; inconclusive = no clear call, values can overlap the other calls; note: plate controls were buffer without enzyme for full effect and enzyme alone for no effect
Target sequence (P15917 whole entry, looked up): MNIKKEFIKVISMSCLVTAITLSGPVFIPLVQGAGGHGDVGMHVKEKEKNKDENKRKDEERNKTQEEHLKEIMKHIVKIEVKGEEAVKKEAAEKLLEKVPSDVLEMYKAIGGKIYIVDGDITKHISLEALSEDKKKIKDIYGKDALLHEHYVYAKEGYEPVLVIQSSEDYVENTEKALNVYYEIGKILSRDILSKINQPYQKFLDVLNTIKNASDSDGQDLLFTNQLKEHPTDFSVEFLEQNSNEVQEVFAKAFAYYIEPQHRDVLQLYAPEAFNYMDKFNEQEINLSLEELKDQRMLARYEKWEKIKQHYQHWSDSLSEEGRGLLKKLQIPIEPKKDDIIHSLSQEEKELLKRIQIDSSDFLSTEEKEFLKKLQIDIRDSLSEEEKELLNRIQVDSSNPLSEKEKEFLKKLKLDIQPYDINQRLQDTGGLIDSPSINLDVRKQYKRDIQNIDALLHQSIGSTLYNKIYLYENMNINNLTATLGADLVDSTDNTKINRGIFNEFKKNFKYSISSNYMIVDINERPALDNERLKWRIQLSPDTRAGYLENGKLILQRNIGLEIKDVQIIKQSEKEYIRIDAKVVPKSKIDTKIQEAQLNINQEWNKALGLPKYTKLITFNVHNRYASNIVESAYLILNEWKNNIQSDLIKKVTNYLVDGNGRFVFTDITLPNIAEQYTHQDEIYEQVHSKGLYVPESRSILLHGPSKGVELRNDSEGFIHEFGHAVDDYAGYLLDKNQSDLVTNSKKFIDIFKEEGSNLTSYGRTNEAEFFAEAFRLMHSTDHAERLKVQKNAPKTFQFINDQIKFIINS
SARS 3CLpro inh – SARS-CoV 3CLpro protease inhibitors, primary screen, biochemical, quenched FRET. recombinant SARS-CoV 3CLpro, quenched FRET peptide cleavage. 0.14% of 290,000 active. AID 1706, 2009. inhibition, % at 6 µM. Replicase polyprotein 1ab (Severe acute respiratory syndrome coronavirus), P0C6X7; in the data active = inhibition above about 12%
CCHF vOTU inh-2 – CCHFV vOTU protease inhibitors, confirmation, biochemical, Pep-AMC substrate, fluorescence. 17% of 1,900 active. inhibition, % at 11.5 µM. Recombinant CCHFV vOTU. shares compounds with CCHF vOTU inh-1
An asterisk follows results filed as active; ? = inconclusive; . = not tested or not shown. A selection: hits, their analogues and other compounds. The true share with any hit is near 3.9%. Cut-off read from the data, not from the text of the source, unless noted: active = inhibition above about 30%; inactive = the rest.

SMILES	CCHF vOTU inh-1	BoNT F protease	BoNT-A LC inh2	Bead autofluor	Anthrax LF inh2	SARS 3CLpro inh	CCHF vOTU inh-2
Cc1ccc(-c2c(NC(=O)c3cccc(C)c3)nc3ncccn23)cc1	-20	.	.	.	.	.	.
Cc1cc(=O)n2c3c(c4c(cc13)c(CN(C)C)cc(=O)n4C)OC2	90*	3	-1	3653	-4	.	51*
CC[C@H]1OC(=O)[C@H](C)[C@@H](O[C@H]2C[C@@](C)(OC)[C@@H](O)[C@H](C)O2)C(C)[C@@H](O[C@@H]2O[C@H](C)C[C@H](N(C)C)[C@H]2O)[C@](C)(O)C[C@@H](C)CN(C)[C@H](C)[C@@H](O)[C@]1(C)O (some centres undefined)	-4	.	.	.	.	.	.
Cc1ccc(Nc2c([N+](=O)[O-])ccc3nonc23)c(C)c1	9	?	2	4051	-10	3	.
O=C(O)CCCNC(=O)CCn1nnc2ccccc2c1=O	6	-4	-1	4894	-2	-2	.
COc1ccc(-c2noc(-c3cccs3)n2)cc1OC	2	1	0	5912	-1	-8	.
CCn1c(SCC(=O)NC2CCCCC2)nnc1-c1cc2cccc(OC)c2o1	12	28	1	4559	-3	-2	.
NC(=O)c1ncn([C@@H]2O[C@H](C(=O)Nc3ccc(Oc4ccccc4)nc3)[C@@H](O)[C@H]2O)n1	7	.	.	.	.	.	.
CCCCC[C@@H](C)N1C[C@H](COCc2ccccc2)Oc2cc(N3CC[C@@H](O)C3)ccc2S1(=O)=O	41*	1	0	5632	-8	.	6
O=C(NCc1cccs1)C(=O)NCC(c1ccco1)N1CCN(c2ccccc2)CC1 (centres undefined)	31*	3	1	5630	0	0	-5
Cc1ccccc1NC(=O)Cn1nnc(-c2ccncc2)n1	-4	.	.	.	.	.	.
CCC(C)(C)c1ccc(OCCCC[n+]2cccc(C)c2)c(C(C)(C)CC)c1	40*	-6	0	1918	-3	1	7
FC(F)(F)Oc1ccc(NC2=NCCCS2)cc1	44*	-9	0	3684	-9	-2	-9
Cc1ccc(-n2c(-c3cnccn3)n[nH]c2=S)cc1	30*	-3	0	4540	-2	4	-10
Cc1[nH][nH]c(=O)c1C(c1ccc(-c2ccc(F)cc2)o1)c1c(C)[nH][nH]c1=O	46*	-9	-1	2394	-4	5	-9
CCc1nc2c(OCCC3CCCCC3)cccn2c1N(C)C(=O)COc1ccccc1	36*	0	0	3670	-4	.	5
Cc1nc2c(o1)C(=O)c1ccccc1C2=Nc1ccccc1	41*	-5	0	2983	-8	.	53*
CC[n+]1c(C)sc2c3ccsc3ccc21	-3	-24	4	2363	1	5	.
O=C1c2ccccc2C(=O)N1CC1=NCCc2ccccc21	39*	4	1	2302	2	-7	-15
CC(=O)Nc1cccc(NC(=O)CCc2ccccc2)c1	2	3	0	2181	0	-5	.
Cc1nn(C)cc1C1C(C#N)=C(N)N(c2ccc(F)c([N+](=O)[O-])c2)C2=C1C(=O)CCC2 (centres undefined)	30*	-3	1	7123	-2	1	-4
CCOP(=O)(OCC)c1nc(/C=C/c2ccccc2)oc1NCc1ccccc1	-302	6	0	4335	-6	1	.
CCOc1ccc(NC(=O)CSc2nc3ccccc3c(=O)n2CCCC(=O)NCC2CCCO2)cc1 (centres undefined)	-4	-9	-1	4218	-5	6	.
N#CCC[C@H]1CC[C@]2(CCCN(C(=O)c3ccno3)C2)O1	8	.	.	.	.	.	.
Cc1ccc2nc(C(C)(C)C)c(Cc3ccccc3C(F)(F)F)n2c1	30*	-3	1	4819	-2	.	17
SMILES	CCHF vOTU inh-1	BoNT F protease	BoNT-A LC inh2	Bead autofluor	Anthrax LF inh2	SARS 3CLpro inh	CCHF vOTU inh-2
O=C1CCn2c1c(O)c1ccccc1c2=O	95*	-10	0	3237	-4	.	34*
C#CCNC(=O)C[C@H]1C[C@@]2(C(=O)OC)C(=C[C@H](COCc3ccccc3)O[C@@H]2C)N(CCCCCCCC)C1=O	15	.	.	.	.	.	.
CCOC(=O)C1(CCc2ccccc2)CCN(C(=O)c2occc2C)CC1	32*	-5	-2	4898	-3	0	-8
CC(=O)O[C@@H]1C=C[C@@H](C#Cc2ccc(C(C)(C)C)cc2)O[C@@H]1COC(=O)NCc1ccccc1	11	.	.	.	.	.	.
CC(=O)Oc1ccc(/C=C2/C(=O)N(c3ccccc3)N=C2C)cc1	103*	11	1	3293	-23	1	-12
O=C(NCCc1ccccc1)OCc1cn(Cc2cc(F)ccc2F)nn1	0	.	.	.	.	.	.
CC(C)C[C@@H](CO)N(Cc1ccccc1)S(=O)(=O)N(Cc1ccccc1)[C@H](CO)CC(C)C	.	-3	0	4046	-4	.	.
COc1ccc(/C=C2/C(=O)N(c3ccccc3)N=C2C)cc1OC	93*	-21	4	3574	-5	5	-20
C/C(=N\NC(=S)NC1CCCCC1)c1ccc(OC(F)F)cc1OC(F)F	33*	-3	-2	4756	1	-8	-6
Cc1c(NC(=O)C(C)OC(=O)c2ccc([N+](=O)[O-])s2)c(=O)n(-c2ccccc2)n1C (centres undefined)	41*	2	-1	4297	0	3	45*
CC(C)c1cc(C(=O)N(C2CCCCC2)C2CCCCC2)no1	11	.	.	.	.	.	.
CCOC(=O)CCCNC(=O)OCCCN1CCC2(CCC(c3ccccc3)CC2)C1=O (centres undefined)	-2	.	.	.	.	.	.
Cc1nc2c([nH]1)C1(CCN(Cc3ccccc3)CC1)C(C#N)=C(N)O2	40*	8	0	5287	-1	-6	-24
CCOc1ccc(/C=C/C(=O)Nc2ccccc2C(F)(F)F)cc1	30*	-5	-1	2458	-1	6	-13
CCc1nc2c(OCC3CCCCC3)cccn2c1N(C)C(=O)c1ccccc1F	31*	-12	0	3974	-5	.	-6
